This note sets out measurements from PubChem BioAssay.

Molecules are shown by their SMILES. Values without a mark were called inactive. How the calls were made is not given here.

The nature of this test: blockers of DNA damage checkpoint Chk1 activation – imaging, HeLa, hydroxyurea, phospho-Chk1 nuclear intensity, primary screen (AID 1187). Further: test concentration not given here. The following applies: hydroxyurea-induced phospho-Chk1 immunofluorescence imaging, higher = more signal.
Regarding `CCCCC(=C=CC[C@@H](O)c1ccccc1OCCO)C[C@@H](O)c1ccccn1`, the z-score was -0.123.

Turning to `[N-]=[N+]=Nc1ccccc1C[C@]1(C(=O)N2CCCCC2)N=C(c2ccc(OCCCO)cc2)O[C@H]1c1ccccc1`, the z-score is -0.78.

`C=C1C(=O)C=C2CN(C(=O)c3ccccc3)[C@@](Cc3ccc(F)cc3)(C(=O)OC)[C@@H]12`: the z-score is -3.76.

Take `COC(=O)C(CC#Cc1ccc2c(c1)[C@]1(C(=O)N2)[C@H](c2ccc(OCCO)cc2)N2[C@H](c3ccccc3)[C@H](c3ccccc3)OC(=O)[C@H]2[C@@H]1C(N)=O)C(=O)OC`: the z-score was -0.303.

`C=CCNC(=O)[C@H]1[C@@H]2C(=O)O[C@@H](c3ccccc3)[C@@H](c3ccccc3)N2[C@@H](c2ccc(O)cc2)[C@]12C(=O)N(C(=O)OCCOC)c1ccc(C#Cc3ccc(OC)cc3)cc12`: the z-score is 0.21.

Consider `C=C(C)C1CN([C@H](CO)c2ccccc2)C(=O)/C1=C\c1ccccc1` (stereo partly specified), for which the z-score was -0.234.

Regarding `COC(=O)C(CC#Cc1ccc2c(c1)[C@]1(C(=O)N2)[C@H](C(N)=O)[C@H]2C(=O)O[C@H](c3ccccc3)[C@H](c3ccccc3)N2[C@@H]1c1ccccc1OCCO)C(=O)OC`, the z-score was -0.137.

On to `C=CC[C@H](OC(=O)Nc1ccc(SC)cc1)c1ccc(O)c(F)c1`, for which the z-score was 0.417.

Regarding `CN1C2C=C(c3ccc(CO)cc3)C(C3C(=O)N(C(N)=O)C(=O)C32)C1C1CC1` (stereo unspecified), the z-score was 0.169.

Take `CCCCN1CC=CC23O[C@@H]4/C=C\CCCOC(=O)C4[C@H]2C(=O)N(CCCCCCO)[C@@H]3C1=O` (stereo partly specified): the z-score was -0.137.

Take `CN(C)C(=O)[C@]1(CCS(=O)(=O)c2ccccc2)N=C(c2ccc(OCCCO)cc2)O[C@@H]1c1ccccc1CN=[N+]=[N-]`: the z-score is -0.0306.

In the case of `CC(C)(C)OC(=O)CC[C@@]1(C(=O)N2CCOCC2)N=C(c2ccc(OCCCO)cc2)O[C@@H]1c1ccccc1CN=[N+]=[N-]`, the z-score was 0.291.

Take `COc1ccc(CCNC(=O)[C@@H]2c3ccccc3C(=O)N(C(C)C)[C@H]2c2ccc(CO)cc2)cc1`: the z-score is -0.238.

As for `COC(=O)C(CC#Cc1ccc2c(c1)[C@]1(C(=O)N2)[C@H](C(=O)N2CCCCCCC2)[C@H]2C(=O)O[C@H](c3ccccc3)[C@H](c3ccccc3)N2[C@@H]1c1ccc(OCCO)cc1)C(=O)OC`, the z-score is 0.331.

Regarding `O=C1N(Cc2ccccc2)Cc2ccccc2C[C@@]12COC(c1ccc(OCCCO)cc1)=N2`, the z-score is 0.273.

For the compound `COc1cccc(C)c1NC(=O)O[C@H]1[C@H](OC(=O)Nc2ccccc2)[C@@H](OC(=O)Nc2ccccc2)[C@@H](OC)O[C@@H]1CO`, the z-score was -0.515.

`COc1ccc(NN2C(C(O)c3ccc(F)cc3)C=CC3C(=O)N(C4CCCCC4)C(=O)C32)cc1` (stereo unspecified): the z-score was 0.0539.

As for `COCCOC(=O)N1C(=O)[C@@]2(c3cc(C#CCCO)ccc31)[C@H](c1ccc(O)cc1)N1[C@H](c3ccccc3)[C@H](c3ccccc3)OC(=O)[C@H]1[C@@H]2C(=O)NC[C@H](O)c1ccccc1`, the z-score was 0.345.

Regarding `CC(C)N1CC=CC23O[C@@H]4/C=C\CCCOC(=O)C4[C@H]2C(=O)N(C(C)CO)[C@@H]3C1=O` (stereo partly specified), the z-score is -0.988.

Consider `O=C/C=C/c1ccc(-c2ccccc2)cc1`, for which the z-score is 0.792.

On to `C=CCC(OC(C)=O)[C@@H]1[C@@H](N(Cc2ccc(-c3ccccc3)cc2)C(=O)Cc2ccc(OC)cc2)c2cc(OCCCO)ccc2N1C(=O)Cc1ccc(OC)cc1` (stereo partly specified), for which the z-score was 0.763.

As to `COc1ccc([Si](C)(C)[C@@H]2[C@@H](CC(=O)N(CCO)Cc3ccccc3)O[C@]3(C(=O)N(Cc4cccc(I)c4)c4ccccc43)[C@H]2C)cc1`, the z-score was 0.828.

On to `CCCCCN1CC=CC23O[C@@H]4/C=C\CCCOC(=O)C4[C@H]2C(=O)N(CCO)[C@@H]3C1=O` (stereo partly specified), for which the z-score is 0.205.

For `COc1ccc([Si](C)(C)[C@H]2[C@H](CC(=O)N3CCC[C@H]3CO)O[C@@]3(C(=O)N(C)c4c(Br)cc(C)cc43)[C@@H]2C)cc1`, the z-score is 0.523.

In the case of `Cc1ccc(S[C@]2(C(=O)NC(C)C)CC(=O)N(Cc3ccccc3)[C@@H]2c2ccc(CO)cc2)cc1`, the z-score was -0.32.

For `O=C1C2C=CC(C(O)C3CCCCC3)N(Nc3ccccc3F)C2C(=O)N1c1ccccc1` (stereo unspecified), the z-score is 0.0942.
